# Measured values: PMC7862700, “An all-to-all approach to the identification of sequence-specific readers for epigenetic DNA modifications on cytosine”
# Key:
# Assay in all cases: DAPPL (digital affinity profiling via proximity ligation, sequencing); 10 mM Tris-HCl pH 7.5, 50 mM NaCl, 1 mM DTT, 4% glycerol, room temperature, 30 min; GST-TFs on glutathione beads, 16-mer random dsDNA library, 0.1% formaldehyde crosslink after washing; high values mean tight binding
# FEV = molecular target: T1, FEV (Homo sapiens, UniProt Q99581 1-238); conditions: protein: recombinant; tags: N-terminal GST; dsDNA, one strand shown
# T1 sequence: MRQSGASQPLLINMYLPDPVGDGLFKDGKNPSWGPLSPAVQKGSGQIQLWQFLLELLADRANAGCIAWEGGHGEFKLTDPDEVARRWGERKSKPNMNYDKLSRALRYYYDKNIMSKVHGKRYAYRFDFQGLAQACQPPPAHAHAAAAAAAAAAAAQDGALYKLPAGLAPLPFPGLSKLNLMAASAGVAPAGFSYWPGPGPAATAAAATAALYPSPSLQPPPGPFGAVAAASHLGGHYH
# Outline: (§1)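 Human transcription factors carrying a GST fusion were produced in yeast, bound to glutathione beads, tagged with DNA barcodes and pooled together with a tag-only sample. Each pool was held with 200 nmole of a random double-stranded 16-mer DNA library in Tris/NaCl/DTT/glycerol buffer for 30 min at room temperature, then washed, crosslinked in 0.1% formaldehyde, proximity-ligated with BsaI/T4 ligase (1 h, 37 °C), PCR-amplified and sequenced on an Illumina NextSeq500. Binding signal is the read frequency of each hexamer for a given factor divided by its frequency in the tag-only sample.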
# ETV5 = ETV5 (Homo sapiens, UniProt P41161 1-510); conditions: protein: recombinant; tags: N-terminal GST; dsDNA, one strand shown
# Outline: as §1
# HSF1 = HSF1 (Homo sapiens, UniProt Q00613 1-529); conditions: protein: recombinant; tags: N-terminal GST; chain copies: 3; dsDNA, one strand shown
# Outline: as §1
# SPIC = molecular target: T2, SPIC (Homo sapiens, UniProt Q8N5J4 1-248); conditions: protein: recombinant; tags: N-terminal GST; dsDNA, one strand shown
# T2 sequence: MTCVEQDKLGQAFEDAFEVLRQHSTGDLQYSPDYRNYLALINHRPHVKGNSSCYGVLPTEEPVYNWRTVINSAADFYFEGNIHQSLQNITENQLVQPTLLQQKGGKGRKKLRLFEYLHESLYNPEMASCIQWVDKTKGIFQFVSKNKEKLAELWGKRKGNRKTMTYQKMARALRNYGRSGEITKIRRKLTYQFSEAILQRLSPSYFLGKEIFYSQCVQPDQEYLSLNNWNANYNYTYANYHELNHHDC
# Outline: as §1
# ELF4 = ELF4 (Homo sapiens, UniProt Q99607 1-663); conditions: protein: recombinant; tags: N-terminal GST; dsDNA, one strand shown
# Outline: as §1
# ELK4 = molecular target: T3, ELK4 (Homo sapiens, UniProt P28324-2 1-405); conditions: protein: recombinant; tags: N-terminal GST; dsDNA, one strand shown
# T3 sequence: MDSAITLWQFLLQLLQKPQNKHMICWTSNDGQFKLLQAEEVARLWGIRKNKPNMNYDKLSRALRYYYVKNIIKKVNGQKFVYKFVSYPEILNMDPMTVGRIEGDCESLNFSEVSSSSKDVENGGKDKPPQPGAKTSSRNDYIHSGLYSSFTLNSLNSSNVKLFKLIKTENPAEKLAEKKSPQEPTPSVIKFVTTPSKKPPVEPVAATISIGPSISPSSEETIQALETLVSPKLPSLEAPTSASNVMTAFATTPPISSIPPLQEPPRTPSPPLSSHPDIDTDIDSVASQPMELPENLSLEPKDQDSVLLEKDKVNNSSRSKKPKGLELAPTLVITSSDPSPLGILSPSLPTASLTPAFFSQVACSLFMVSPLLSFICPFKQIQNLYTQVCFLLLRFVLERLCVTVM
# Outline: as §1
# ETV2 = molecular target: T4, ETV2 (Homo sapiens, UniProt O00321 1-342); conditions: protein: recombinant; tags: N-terminal GST; dsDNA, one strand shown
# T4 sequence: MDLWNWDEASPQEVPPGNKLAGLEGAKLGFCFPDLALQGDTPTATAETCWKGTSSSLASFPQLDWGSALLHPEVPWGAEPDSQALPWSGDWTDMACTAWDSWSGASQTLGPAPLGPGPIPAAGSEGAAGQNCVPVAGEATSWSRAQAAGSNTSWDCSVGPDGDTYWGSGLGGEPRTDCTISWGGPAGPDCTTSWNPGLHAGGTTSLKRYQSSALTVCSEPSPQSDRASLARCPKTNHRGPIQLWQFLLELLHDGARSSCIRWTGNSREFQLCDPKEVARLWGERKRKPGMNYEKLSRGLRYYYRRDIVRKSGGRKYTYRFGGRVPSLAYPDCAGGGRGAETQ
# Outline: as §1
# ELF3 = molecular target: T5, ELF3 (Homo sapiens, UniProt P78545 1-371); conditions: protein: recombinant; tags: N-terminal GST; dsDNA, one strand shown
# T5 sequence: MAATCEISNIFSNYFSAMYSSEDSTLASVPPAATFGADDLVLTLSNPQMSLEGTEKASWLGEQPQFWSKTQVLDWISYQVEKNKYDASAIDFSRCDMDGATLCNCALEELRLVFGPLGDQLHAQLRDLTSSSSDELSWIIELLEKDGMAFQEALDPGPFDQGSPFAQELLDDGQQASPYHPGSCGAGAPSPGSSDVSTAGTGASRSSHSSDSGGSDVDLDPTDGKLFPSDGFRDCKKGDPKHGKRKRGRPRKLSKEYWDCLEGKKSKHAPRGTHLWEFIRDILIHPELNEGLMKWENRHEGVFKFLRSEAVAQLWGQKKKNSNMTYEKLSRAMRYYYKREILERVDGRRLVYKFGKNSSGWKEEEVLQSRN
# Outline: as §1
# CRX = CRX (Homo sapiens, UniProt O43186 1-299); conditions: protein: recombinant; tags: N-terminal GST; dsDNA, one strand shown
# Outline: as §1
# ETV1 = ETV1 (Homo sapiens, UniProt P50549 1-477); conditions: protein: recombinant; tags: N-terminal GST; dsDNA, one strand shown
# Outline: as §1
# CRX, sequence (O43186 whole entry): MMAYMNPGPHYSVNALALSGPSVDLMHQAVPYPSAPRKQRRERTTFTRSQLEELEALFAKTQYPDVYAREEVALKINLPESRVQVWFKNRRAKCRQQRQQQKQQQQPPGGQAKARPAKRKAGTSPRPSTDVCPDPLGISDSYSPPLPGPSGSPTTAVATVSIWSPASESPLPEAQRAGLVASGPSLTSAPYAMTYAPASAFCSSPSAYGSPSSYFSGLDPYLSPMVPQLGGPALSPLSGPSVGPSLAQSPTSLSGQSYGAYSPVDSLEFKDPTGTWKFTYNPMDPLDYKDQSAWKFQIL
# HSF1, sequence (Q00613 whole entry): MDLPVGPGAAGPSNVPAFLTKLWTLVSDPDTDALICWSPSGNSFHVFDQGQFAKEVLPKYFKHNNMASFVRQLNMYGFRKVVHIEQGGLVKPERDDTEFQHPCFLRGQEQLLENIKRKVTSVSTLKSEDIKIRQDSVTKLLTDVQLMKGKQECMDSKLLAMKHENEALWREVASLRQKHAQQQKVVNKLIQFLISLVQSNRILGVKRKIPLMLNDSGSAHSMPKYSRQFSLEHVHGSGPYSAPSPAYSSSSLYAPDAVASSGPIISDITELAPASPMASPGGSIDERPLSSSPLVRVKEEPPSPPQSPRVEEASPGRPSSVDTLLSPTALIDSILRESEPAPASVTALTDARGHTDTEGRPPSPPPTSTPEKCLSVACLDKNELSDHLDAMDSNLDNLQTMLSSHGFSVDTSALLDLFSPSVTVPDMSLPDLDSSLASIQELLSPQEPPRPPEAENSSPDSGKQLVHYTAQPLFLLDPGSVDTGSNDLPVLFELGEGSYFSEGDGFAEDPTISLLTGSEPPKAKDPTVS
# ETV5, sequence (P41161 whole entry): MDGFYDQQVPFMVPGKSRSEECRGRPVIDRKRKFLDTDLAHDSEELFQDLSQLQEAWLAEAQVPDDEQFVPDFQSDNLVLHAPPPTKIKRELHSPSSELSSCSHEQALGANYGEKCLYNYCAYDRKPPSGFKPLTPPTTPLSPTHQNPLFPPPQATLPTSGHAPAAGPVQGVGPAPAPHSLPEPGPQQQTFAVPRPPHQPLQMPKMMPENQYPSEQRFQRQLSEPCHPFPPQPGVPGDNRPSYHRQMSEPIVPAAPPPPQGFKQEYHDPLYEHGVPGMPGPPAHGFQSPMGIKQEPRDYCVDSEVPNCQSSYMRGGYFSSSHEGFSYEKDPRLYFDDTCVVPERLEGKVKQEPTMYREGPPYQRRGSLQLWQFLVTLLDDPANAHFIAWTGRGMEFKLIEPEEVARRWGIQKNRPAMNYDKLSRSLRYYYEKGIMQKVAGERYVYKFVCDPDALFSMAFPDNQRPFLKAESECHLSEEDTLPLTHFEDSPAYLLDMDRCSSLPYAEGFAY
# ETV1, sequence (P50549 whole entry): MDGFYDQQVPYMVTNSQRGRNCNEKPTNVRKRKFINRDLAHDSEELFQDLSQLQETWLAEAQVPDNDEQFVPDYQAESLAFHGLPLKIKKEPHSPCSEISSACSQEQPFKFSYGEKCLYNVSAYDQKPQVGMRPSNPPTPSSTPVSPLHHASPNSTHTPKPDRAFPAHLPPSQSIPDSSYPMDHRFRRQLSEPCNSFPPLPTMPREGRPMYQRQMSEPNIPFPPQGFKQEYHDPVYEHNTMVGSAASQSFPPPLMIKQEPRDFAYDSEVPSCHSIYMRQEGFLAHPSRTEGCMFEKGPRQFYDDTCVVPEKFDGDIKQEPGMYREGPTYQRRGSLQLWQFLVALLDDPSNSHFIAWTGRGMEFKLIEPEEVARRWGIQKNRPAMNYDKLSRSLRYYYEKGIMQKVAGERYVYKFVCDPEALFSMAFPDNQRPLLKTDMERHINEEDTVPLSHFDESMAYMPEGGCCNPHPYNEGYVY
# ELF4, sequence (Q99607 whole entry): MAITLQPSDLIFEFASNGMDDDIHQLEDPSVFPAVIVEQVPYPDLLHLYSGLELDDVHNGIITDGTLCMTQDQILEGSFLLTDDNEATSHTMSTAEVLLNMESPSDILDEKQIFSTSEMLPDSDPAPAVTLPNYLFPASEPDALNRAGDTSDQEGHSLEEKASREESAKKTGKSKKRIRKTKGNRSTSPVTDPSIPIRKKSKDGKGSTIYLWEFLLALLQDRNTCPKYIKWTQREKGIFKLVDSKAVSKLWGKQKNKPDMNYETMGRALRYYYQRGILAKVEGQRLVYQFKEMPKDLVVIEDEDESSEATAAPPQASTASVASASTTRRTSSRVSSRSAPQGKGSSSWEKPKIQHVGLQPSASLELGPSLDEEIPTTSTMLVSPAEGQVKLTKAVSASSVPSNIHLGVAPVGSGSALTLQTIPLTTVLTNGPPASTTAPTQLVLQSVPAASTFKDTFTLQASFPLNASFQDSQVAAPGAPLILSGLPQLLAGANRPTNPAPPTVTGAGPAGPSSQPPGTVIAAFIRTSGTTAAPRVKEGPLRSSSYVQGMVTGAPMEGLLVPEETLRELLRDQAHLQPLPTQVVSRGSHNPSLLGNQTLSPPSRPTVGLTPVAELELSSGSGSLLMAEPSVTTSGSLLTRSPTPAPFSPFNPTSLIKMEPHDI
Sequence,binding signal (FEV),binding signal (ETV5),binding signal (HSF1),binding signal (SPIC),binding signal (ELF4),binding signal (ELK4),binding signal (ETV2),binding signal (ELF3),binding signal (CRX),binding signal (ETV1)
ATATAG,"1.1 fold enrichment (6-mer frequency, TF over GST control)","1.24 fold enrichment (6-mer frequency, TF over GST control)","1.19 fold enrichment (6-mer frequency, TF over GST control)","1.2 fold enrichment (6-mer frequency, TF over GST control)","1.09 fold enrichment (6-mer frequency, TF over GST control)","1.19 fold enrichment (6-mer frequency, TF over GST control)","1.07 fold enrichment (6-mer frequency, TF over GST control)","1.28 fold enrichment (6-mer frequency, TF over GST control)","1.26 fold enrichment (6-mer frequency, TF over GST control)","1.17 fold enrichment (6-mer frequency, TF over GST control)"
CTCCTA,"1.32 fold enrichment (6-mer frequency, TF over GST control)","1.28 fold enrichment (6-mer frequency, TF over GST control)","1.39 fold enrichment (6-mer frequency, TF over GST control)","1.49 fold enrichment (6-mer frequency, TF over GST control)","1.44 fold enrichment (6-mer frequency, TF over GST control)","1.46 fold enrichment (6-mer frequency, TF over GST control)","1.24 fold enrichment (6-mer frequency, TF over GST control)","1.31 fold enrichment (6-mer frequency, TF over GST control)","1.49 fold enrichment (6-mer frequency, TF over GST control)","1.29 fold enrichment (6-mer frequency, TF over GST control)"
GCCTCG,"1.25 fold enrichment (6-mer frequency, TF over GST control)","1.33 fold enrichment (6-mer frequency, TF over GST control)","1.31 fold enrichment (6-mer frequency, TF over GST control)","1.07 fold enrichment (6-mer frequency, TF over GST control)","1.38 fold enrichment (6-mer frequency, TF over GST control)","1.32 fold enrichment (6-mer frequency, TF over GST control)","1.06 fold enrichment (6-mer frequency, TF over GST control)","1.33 fold enrichment (6-mer frequency, TF over GST control)","1.08 fold enrichment (6-mer frequency, TF over GST control)","1.26 fold enrichment (6-mer frequency, TF over GST control)"
TCTTCC,"2.55 fold enrichment (6-mer frequency, TF over GST control)","2.85 fold enrichment (6-mer frequency, TF over GST control)","1.69 fold enrichment (6-mer frequency, TF over GST control)","2.31 fold enrichment (6-mer frequency, TF over GST control)","2.35 fold enrichment (6-mer frequency, TF over GST control)","2.38 fold enrichment (6-mer frequency, TF over GST control)","2.61 fold enrichment (6-mer frequency, TF over GST control)","2.33 fold enrichment (6-mer frequency, TF over GST control)","1.34 fold enrichment (6-mer frequency, TF over GST control)","2.62 fold enrichment (6-mer frequency, TF over GST control)"
TCTATT,"1.22 fold enrichment (6-mer frequency, TF over GST control)","1.3 fold enrichment (6-mer frequency, TF over GST control)","1.43 fold enrichment (6-mer frequency, TF over GST control)","1.57 fold enrichment (6-mer frequency, TF over GST control)","1.27 fold enrichment (6-mer frequency, TF over GST control)","1.25 fold enrichment (6-mer frequency, TF over GST control)","1.16 fold enrichment (6-mer frequency, TF over GST control)","1.35 fold enrichment (6-mer frequency, TF over GST control)","1.37 fold enrichment (6-mer frequency, TF over GST control)","1.25 fold enrichment (6-mer frequency, TF over GST control)"
TCTTAA,"1.24 fold enrichment (6-mer frequency, TF over GST control)","1.2 fold enrichment (6-mer frequency, TF over GST control)","1.88 fold enrichment (6-mer frequency, TF over GST control)","1.2 fold enrichment (6-mer frequency, TF over GST control)","1.19 fold enrichment (6-mer frequency, TF over GST control)","1.18 fold enrichment (6-mer frequency, TF over GST control)","1.25 fold enrichment (6-mer frequency, TF over GST control)","1.24 fold enrichment (6-mer frequency, TF over GST control)","2.69 fold enrichment (6-mer frequency, TF over GST control)","1.12 fold enrichment (6-mer frequency, TF over GST control)"
CTCGAT,"1.29 fold enrichment (6-mer frequency, TF over GST control)","1.3 fold enrichment (6-mer frequency, TF over GST control)","2.06 fold enrichment (6-mer frequency, TF over GST control)","1.46 fold enrichment (6-mer frequency, TF over GST control)","1.43 fold enrichment (6-mer frequency, TF over GST control)","1.59 fold enrichment (6-mer frequency, TF over GST control)","1.25 fold enrichment (6-mer frequency, TF over GST control)","1.09 fold enrichment (6-mer frequency, TF over GST control)","1.48 fold enrichment (6-mer frequency, TF over GST control)","1.27 fold enrichment (6-mer frequency, TF over GST control)"
